This is part of a sample that, as a whole, favours compounds with a hit. Of some 83,000 tested, about 20% had one in any assay.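 Testing used 96-well plates and a 48-hour single-concentration exposure. Example: -40 means 40% of the starting cells died.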 A number with no mark means an inactive call. Active and inactive are the calls of the source. The calls were made as follows: active = growth percent below 10; inactive = the rest.
Tests used:
Assay in all cases: NCI-60 one-dose screen, 48 h (100 = growth as untreated, 0 = no growth, -100 = all killed)
Details in all cases: 10 µM
SR leukemia = system: SR leukemia
RPMI-8226 leukemia = system: RPMI-8226 leukemia
OVCAR-8 ovarian = system: OVCAR-8 ovarian
OVCAR-5 ovarian = system: OVCAR-5 ovarian
OVCAR-4 ovarian = system: OVCAR-4 ovarian
SK-OV-3 ovarian = system: SK-OV-3 ovarian
IGROV1 ovarian = system: IGROV1 ovarian
OVCAR-3 ovarian = system: OVCAR-3 ovarian
HS 578T breast = system: HS 578T breast
NCI/ADR-RES ovarian = system: NCI/ADR-RES ovarian
T-47D breast = system: T-47D breast
BT-549 breast = system: BT-549 breast
MDA-MB-435 melanoma = system: MDA-MB-435 melanoma
SW-620 colon = system: SW-620 colon
MCF7 breast = system: MCF7 breast
HCT-116 colon = system: HCT-116 colon
HCC-2998 colon = system: HCC-2998 colon
KM12 colon = system: KM12 colon

SMILES	growth (SR leukemia)	growth (RPMI-8226 leukemia)	growth (OVCAR-8 ovarian)	growth (OVCAR-5 ovarian)	growth (OVCAR-4 ovarian)	growth (SK-OV-3 ovarian)	growth (IGROV1 ovarian)	growth (OVCAR-3 ovarian)	growth (HS 578T breast)	growth (NCI/ADR-RES ovarian)	growth (T-47D breast)	growth (BT-549 breast)	growth (MDA-MB-435 melanoma)	growth (SW-620 colon)	growth (MCF7 breast)	growth (HCT-116 colon)	growth (HCC-2998 colon)	growth (KM12 colon)
CCCCC/C=C/C/C=C/CCCCCCCC1=NC(C)(C)CN1C(C)C	2.99% (active)	-35.7% (active)	28.3%	62.9%	27.2%	68.1%	8.27% (active)	17.4%	26.7%	37.1%	16.5%	77.8%	15.9%	-70.3% (active)	-16.4% (active)	-36.8% (active)	-9.05% (active)	-92% (active)
O=S(=O)(Oc1ccc(-c2ccc3sccc3c2)cc1)c1ccc(F)cc1	86.3%	96.4%	106%	102%	100%	107%	104%	110%	112%	95.8%	96%	102%	93.5%	93.5%	84.8%	102%	86.8%	104%
COc1ccc2nc(-c3ccc(Cl)cc3)cc(-c3nnc(SC/C(=N\O)c4ccccc4)n3-c3ccccc3)c2c1	67.1%	59.7%	82.3%	88.6%	84.5%	99.9%	105%	86.4%	92.8%	88.2%	63.5%	90.8%	83.1%	90.5%	69.3%	67.9%	115%	69.2%
CCCCC(CC)CN=C(N)NC(N)=NCCCCCCN=C(N)NC(N)=NCC(CC)CCCC (centres undefined)	-67.4% (active)	-46.7% (active)	-71.6% (active)	-87.1% (active)	-57.2% (active)	-38% (active)	-66.8% (active)	-83.6% (active)	-52.6% (active)	46.7%	-54.3% (active)	-85.2% (active)	-94% (active)	-78% (active)	-75.7% (active)	-85.6% (active)	-88.8% (active)	-94.4% (active)
NC1=NC(c2ccc(Cl)cc2)C2=C(N1)/C(=C/c1ccc(Cl)cc1)CCC2 (centres undefined)	20.8%	-12.4% (active)	41.2%	112%	76.1%	80.6%	85.2%	39.1%	100%	92.9%	102%	79%	-0.458% (active)	18.9%	33.2%	-72.1% (active)	-31.1% (active)	2.3% (active)
CCN(CC)CCOC(=O)c1cc(OCc2ccccc2)c(OCc2ccccc2)c(OCc2ccccc2)c1	1.2% (active)	32.9%	56.3%	83.3%	75.5%	100%	42.6%	64.9%	66.3%	52.5%	66.8%	86.8%	74.7%	19.7%	8.2% (active)	24%	53.8%	40.7%
CCCN1CN2C(=O)N3CN(CCC)CN4C(=S)N(C1)C2C34 (centres undefined)	79.3%	105%	108%	95.2%	103%	86.1%	99.3%	103%	113%	103%	90%	89.5%	106%	108%	87.7%	82.9%	106%	101%
CN1C(C(=O)Nc2ccccn2)=C(O)c2sc(Cl)cc2S1(=O)=O	96.1%	94.5%	95.9%	104%	106%	104%	99.6%	105%	98.5%	95.4%	92.6%	108%	97.6%	95.8%	96.6%	100%	95.1%	104%
COc1cccc(N=Nc2cccc(OC)c2)c1	92.8%	87%	96.2%	90.6%	104%	84.6%	89.6%	102%	79.8%	105%	70.2%	85%	98.6%	94.2%	78.8%	84.8%	88.6%	95.8%
C=C(NC(=O)C(=C)NC(=O)c1csc(C2=NC3c4csc(n4)C4NC(=O)c5csc(n5)C(C(C)(O)C(C)O)NC(=O)C5CSC(=N5)C(=CC)NC(=O)C(C(C)O)NC(=O)c5csc(n5)C3(CC2)NC(=O)C(C)NC(=O)C(=C)NC(=O)C(C)NC(=O)C(C(C)CC)NC2C=Cc3c(C(C)O)cc(nc3C2O)C(=O)OC4C)n1)C(N)=O (centres undefined)	-7.28% (active)	10.1%	20.4%	34%	33.1%	99.8%	64.6%	34%	42.5%	86.3%	40.4%	0.0683% (active)	4.84% (active)	1.83% (active)	16.7%	-70.9% (active)	79.3%	28.3%
COc1cc2c(Nc3ccc(S(N)(=O)=O)cc3)ncnc2c(OC)c1OC	99.9%	99.1%	106%	105%	102%	75.5%	96.1%	90.4%	96%	96.5%	97%	126%	105%	95.7%	96.6%	108%	98.4%	99.2%
CC[N+](CC)=c1ccc2nc3c(cc(NCc4ccccc4)c4ccccc43)oc-2c1	-9.48% (active)	-21.1% (active)	-27.2% (active)	-91.4% (active)	-93.1% (active)	-8.74% (active)	-94.5% (active)	-54.9% (active)	-20.4% (active)	-7.86% (active)	-55.9% (active)	39.4%	-98.9% (active)	-82.5% (active)	-82.2% (active)	-35.6% (active)	-94.8% (active)	-88.6% (active)
COc1ccc(CCN2CCC(Nc3nc4ccccc4n3Cc3ccc(F)cc3)CC2)cc1	-54.6% (active)	-20.2% (active)	-40.4% (active)	34.5%	22.4%	44%	41.2%	28.3%	-40.2% (active)	37.7%	-3.86% (active)	31.9%	-91.7% (active)	-54.8% (active)	-53.6% (active)	-39.4% (active)	-84.6% (active)	17.7%
COc1ccc(/C=C2\CCCC3C2=Nc2ccccc2NC3c2ccc(OC)cc2)cc1 (centres undefined)	53.9%	25.7%	85.1%	127%	77.5%	89.3%	96.6%	86.8%	87.6%	86.2%	101%	79.6%	13.8%	72.2%	56.1%	38.1%	104%	27.5%
Cc1cc(SC#N)cc(C(C)(C)C)c1O	86%	96.6%	99.9%	88.4%	96.1%	93.1%	100%	95%	110%	104%	80%	87.3%	107%	120%	97.4%	70.9%	109%	105%
COc1ccc2nc3cc(Cl)ccc3c(Nc3cc(CN4CCCC4)c(O)c(CN4CCCC4)c3)c2n1	-18.6% (active)	-3.6% (active)	10.5%	6.64% (active)	-16.3% (active)	29.8%	27.6%	23.9%	15.5%	10.1%	13.1%	-37% (active)	-94% (active)	7.17% (active)	-11.9% (active)	6.62% (active)	-31.8% (active)	11.8%
CC[C@@H](C(=O)[C@@H](C)[C@@H](O)[C@H](C)[C@@H]1O[C@@H]([C@@H](CC)C(=O)O)CC[C@@H]1C)C1O[C@]2(C=CC(=O)[C@]3(CC[C@@](C)([C@H]4CC[C@](O)(CC)[C@H](C)O4)O3)O2)[C@H](C)C[C@@H]1C (some centres undefined)	31.3%	4.99% (active)	44.4%	56.1%	47.7%	69.1%	48.4%	27.2%	30.6%	40%	26.1%	34.2%	21%	35.2%	11.2%	32.6%	36.1%	36%
CC(C)(C)c1ccc(S(=O)(=O)N[C@H]2CC[C@H]3[C@@H]4CCc5cc(O)c([N+](=O)[O-])cc5[C@H]4CC[C@]23C)cc1	63.5%	67.3%	59.6%	95.9%	10.3%	47.7%	78.1%	53.7%	61.6%	69.1%	46.6%	67.7%	80.3%	89.9%	54.1%	32.6%	92.5%	77.1%

Source: PubChem BioAssay (NCI)
